# Inconclusive results are not listed. Where a call stands in place of a potency, no number is given. The source made the active and inactive calls. Unless noted, calls follow the shape of the dose curve; as a rule, active = well fitted curve in the direction sought with a large enough effect; inconclusive = small, poorly fitted or top-dose-only effect, or another doubt; inactive = no such curve, though single readings can be large; an effect the other way counts as inactive or inconclusive.
# Columns and labels:
# [1] = Validation of Assay for Modulators of Lamin A Splicing (AID 1459; active = well fitted curve in the direction sought with a large enough effect in the signal ratio; the % refers to the signal ratio;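 also: cells exposed to compound for two days before reading; ratio rise marks activators and ratio drop marks inhibitors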)
# In short: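 Splicing correction read as GFP (500-530 nm) over DsRed2 (575-640 nm) object intensity after 48 h compound exposure of reporter HeLa S3 clones (600 cells/well, 2% FBS medium); ancitabine and cycloheximide titrations, 0.5% DMSO as vehicle.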
# [2] = molecular target: DNA repair nuclease/redox regulator APEX1 (Homo sapiens) (UniProt P27695); assay: qHTS Validation Assay for Inhibitors of the Human Apurinic/apyrimidinic Endonuclease 1 (APE1) (AID 1705;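 also: TAMRA fluorescence gain over two minutes as APE1 cuts a quenched THF abasic duplex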)
# In short: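 Activity read as rising fluorescence (598 nm emission, 525 nm excitation) from incision of a TAMRA/BHQ-2 duplex carrying a THF abasic site (50 nM). Compound and enzyme sat 15 min at RT before substrate start; signal change between first and third 60-s reads.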
# [3] = molecular target: Endonuclease 4 (Escherichia coli (strain K12)) (UniProt P0A6C1); assay: Counterscreen for APE1 Inhibitors: qHTS Validation Assay for Inhibitors of Endonuclease IV (AID 1708)
# In short: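 Measured as reaction progress, the fluorescence gain between first and third kinetic reads after adding 50 nM TAMRA/BHQ-2 THF duplex to 2 nM enzyme preincubated 15 min with compound; 2 mM MgCl2, pH 7.5.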
# [4] = molecular target: ATP-dependent DNA helicase Q1 (Homo sapiens) (UniProt P46063); assay: qHTS Validation Assay for Inhibitors of RecQ-Like Dna Helicase 1 (RECQ1) (AID 2353)
# In short: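 RECQ1T1 50 nM; forked duplex (20 bp + 30-nt ss tails) 200 nM, ATP 2 mM final; pH 8.0, 2 mM MgCl2, 2.5 ug/ml poly(dI-dC); 15 min compound preincubation; discontinuous kinetic read over 2 h at RT.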
# [5] = Cytometric Cell-Based qHTS for Inhibitors of the mTORC1 Signaling Pathway in MEF (Tsc2-/-, p53-/-) Cells (AID 2660);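 also: Tsc2 and p53 null MEFs carrying empty vector with compound for 24 h; percent of cells above a phospho-rpS6 to PI ratio cutoff in each well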
# In short: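 Percent of cells positive for normalized phospho-S6 staining is reported, with the cutoff set from rapamycin (7.5 nM) versus DMSO wells. Tsc2-/-, p53-/- MEFs received compound for 24 hrs.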
# [6] = High Content Imaging Cell-Based qHTS for Inhibitors of the mTORC1 Signaling Pathway in MEF (Tsc2-/-, p53-/-) Cells (AID 2666); settings: at 38.3 µM (top of the series);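 also: percent of cells scored positive for phospho-rpS6 Ser235/236 immunostaining by imaging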
# In short: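 Inhibition of rpS6 phosphorylation is measured by immunofluorescence imaging in empty-vector Tsc2-/-, p53-/- mouse embryonic fibroblasts after 24 hrs compound exposure at 37 degree Celsius. Results are reported as % positive cells per well.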
# [7] = High Content Imaging Cell-Based qHTS for Inhibitors of the mTORC1 Signaling Pathway in MEF Cells (AID 2667);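 also: Tsc2-/- p53-/- MEFs stably re-expressing wild-type Tsc2 exposed 24 h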
# In short: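 Fixed-cell imaging of phospho-S6 (Ser235/236, Alexa-488) after 24 hrs of compound treatment at 37 degree Celsius. Signal was normalized to Hoechst, and thresholds from the highest and lowest wells split cells into % active versus % non-active.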
# [8] = Validation screen for small molecules that induce DNA re-replication in MCF 10A normal breast cells (AID 463097); also: nearly all actives have a fitted effect of over 60% in size
# In short: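 Read-out is Hoechst total nuclear intensity by fluorescence scanning imager, flagging increased high-DNA-content nuclei. Compounds were incubated with MCF 10A cells for 48 hr (37 C, 5% CO2) before 40 min staining.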
# [9] = molecular target: Tumor susceptibility gene 101 protein (Homo sapiens) (UniProt Q99816); assay: qHTS Validation Assay for Iinhibitors of HIV-1 Budding by Blocking the Interaction of PTAP/TSG101 (AID 485342; calls by dose curve)
# In short: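 Fluorescence polarization of 50 nM FITC-PTAP peptide bound to 10 uM Tsg101 binding domain was read after 20 min room-temperature incubation with compounds, in 10 mM HEPES pH 7.5, 0.15 M NaCl, 0.01% Tween 20.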
# [10] = molecular target: Beta-2 adrenergic receptor (Homo sapiens) (UniProt P07550); assay: qHTS validation assay of beta-arrestin-biased ligands of beta2-adrenergic receptor (AID 485366)
# In short: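 Screening used a titration range of up to 46 microM in a beta-arrestin recruitment Tango luciferase assay. Cells in 1% FBS medium were treated 18 hr at 37 degrees C, and luminescence was normalized to %Activity.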
# [11] = molecular target: Thioredoxin reductase 1, cytoplasmic (Rattus norvegicus) (UniProt O89049); assay: qHTS Assay for Substrates of Mammalian Selenoprotein Thioredoxin Reductase 1 (TrxR1) (AID 488772);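 also: a drop in NADPH fluorescence below the no-compound background marks a TrxR1 substrate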
# In short: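 In this dual-purpose format, potential substrates are identified from the first fluorescence read after selenite addition, not from the 8-minute delta. Rat enzyme is preincubated with NADPH and then with compound at ~22 deg C.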
# [12] = molecular target: M-phase phosphoprotein 8 (Homo sapiens) (UniProt Q99549); assay: qHTS Validation Assay for Inhibitors for MPP8 Chromodomain Interactions with Methylated Histone Tails (AID 488949);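 also: AlphaScreen signal from MPP8 chromodomain bound to biotinylated H3K9me3 peptide; top concentration of the series differs between compounds; nearly all actives have a fitted effect of over 55% in size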
# In short: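 AlphaScreen proximity signal from streptavidin donor and Ni-chelate acceptor beads (10 ug/mL each) reported binding of MPP8 to trimethyl-K9 H3(1-18) peptide, both at 50 nM. The complex formed 30 min before a 30 min compound exposure at room temperature, in PBS pH 7.4.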
# [13] = molecular target: Chromobox protein homolog 1 (Homo sapiens) (UniProt P83916); assay: qHTS Validation Assay for Inhibitors of HP1-beta Chromodomain Interactions with Methylated Histone Tails (AID 488953);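 also: loss of AlphaScreen luminescence from HP1-beta binding biotinylated H3K9me3 peptide; nearly all actives have a fitted effect of over 50% in size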
# In short: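 AlphaScreen proximity readout: streptavidin donor and Ni-chelate acceptor beads, 10 ug/mL final, 30 min dark, RT. Complex of 50 nM HP1-beta and 50 nM b-H3(1-18)K9me3 formed 30 min, then compound-treated 30 min; PBS pH 7.4/0.01% Tween-20.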
# [14] = molecular target: Methanococcus maripaludis chaperonin (MmCpn) (UniProt Q6LX38); assay: High-Throughput Screening for Modulators of Cytosolic Chaperonin Activity: MmCpn Primary Screen (AID 488978);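 also: 50 nM MmCpn enzyme hydrolysing 30 µM ATP at 37 °C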
# In short: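 ATPase activity of 50 nM MmCpn was assayed with 30 uM ATP, 10 minutes at 37C, after a 5 min compound preincubation at room temperature. ADP production was read as HTRF emission at 590 and 665 nm.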
# [15] = molecular target: Thyrotropin receptor (Homo sapiens) (UniProt P16473); assay: qHTS Assay for Antagonists of the Thyroid Stimulating Hormone Receptor (AID 488980)
# In short: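 Inhibition of cAMP raised by EC80 TSH (4 nM final) was read by HTRF, with lysate cAMP competing against cAMP-d2 for cryptate antibody after 30 min at room temperature. The cells were transfected HEK293 held in phosphodiesterase inhibitor RO 20-1724 at 70 uM.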
# [16] = Validation screen for small molecules that induce genotoxicity in human embryonic kidney (HEK293T) cells expressing luciferase-tagged ELG1 (AID 493106)
# In short: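 qHTS format; 2,000 HEK293T ELG1-luc cells/well; 23 nL compound via pin tool; 16 hr, 37 °C/5% CO2; ONE-Glo, 30 min RT; luminescence read.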
# [17] = molecular target: ATPase family AAA domain-containing protein 5 (Homo sapiens) (UniProt Q96QE3); assay: Validation screen for small molecules that inhibit ELG1-dependent DNA repair in human embryonic kidney (HEK293T) cells expressing luciferase-tagged ELG1 (AID 493107);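 also: cells co-treated with the DNA-damaging agent 5-fluorouridine alongside compound; inhibitors lower the ELG1-luciferase luminescence signal; nearly all actives have a fitted effect of over 70% in size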
# In short: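 ELG1-luciferase HEK293T reporter; 5-fluorouridine + compound/DMSO, 16 hr, 37 °C, 5% CO2; ONE-Glo 30 min RT; luminescence read, qHTS format.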
# [18] = molecular target: Thyrotropin-releasing hormone receptor (Homo sapiens) (UniProt P34981); assay: qHTS for Small Molecule Agonists and Allosteric Enhancers of Human TRH Receptor: Validation Screen for Agonists (AID 493127;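 active = calcium activation more than 3 SD above the typical response in the agonist read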;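 also: intracellular calcium rise by fluo-8 fluorescence before TRH EC20 addition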); settings: TRH receptor agonist cell assay; at 2 µM; stronger effect = higher value
# In short: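 Read-out: intracellular calcium release measured kinetically by FDSS (fluo-8, ex 480/em 530 nm), 1 reading/s after a 10-cycle baseline. TRHR cells, 2000/well, cultured 18 h at 33.5C, dye-loaded at room temp. Compound-evoked positive calcium signal flags agonists.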
# [19] = Nrf2 qHTS screen for inhibitors: Validation (AID 493153; active = well fitted inhibition curve with a large enough effect in the main read-out, with a control signal flat, not every such curve was filed as active); settings: viability change: measured here: cytotoxicity max response
# In short: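 Concentration-response test in A549 ARE_Fluc reporter cells (5% FBS OPTI-MEM), compound exposure 18-24 h at 37°C, 5% CO2. Cell viability measured first by CellTiter-Fluor fluorescence; ARE-driven luciferase luminescence then measured as Nrf2 activity.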
# [20] = qHTS for Inhibitors of Cell Surface uPA Generation: Validation Assay (AID 493164);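 also: RAW 264.7 macrophage cells exposed to compound for 18 h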
# In short: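 Compounds are titrated over seven points (2.45 nM–38.3 uM final) onto pre-plated RAW 264.7 cells and incubated for 18 h. Retained intracellular ATP, measured with ATP-Lite, indicates blocked lethal factor entry.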
# [21] = molecular target: Galactokinase (Homo sapiens) (UniProt P51570); assay: qHTS Validation Assay for Inhibitors of Human Galactokinase (GALK) (AID 493189)
# In short: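 Inhibition was measured as remaining ATP, detected by luciferase luminescence after a 1 h room-temperature reaction. Final conditions: 5 nM GALK, 100 uM galactose, 35 uM ATP, pH 8.0 HEPES buffer.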
# [22] = Validation screen for small molecules that induce DNA re-replication in SW480 colon adenocarcinoma cells (AID 504364)
# In short: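 Read-out: total Hoechst intensity of nuclei by fluorescence scanning imager; hits raise the fraction of nuclei with elevated DNA content. Cells received compound for 48 hr at 37 C before a 40 min stain.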
# [23] = molecular target: Peptidyl-prolyl cis-trans isomerase NIMA-interacting 1 (Homo sapiens) (UniProt Q13526); assay: qHTS Validation Assay to Find Inhibitors of Pin1 (AID 504536; active = well fitted inhibition curve with a large enough effect in the polarisation, with a control signal flat, not every such curve was filed as active; the % refers to the polarisation)
# In short: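 Fluorescence polarization competition: compounds (titration) displace HiFluor-488-labeled Pin1-1b peptide from Pin1 (0.3 uM final) in pH 7.5 HEPES buffer with DTT, 10 min at room temperature; %Activity normalized to no-enzyme wells, curves fitted.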
# [24] = molecular target: Phosphoglycerate kinase, glycosomal (Trypanosoma brucei brucei) (UniProt P07378); assay: qHTS Validation Assay to Find Inhibitors of Phosphoglycerate Kinase (AID 504547)
# In short: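 In TEA buffer (100mM, pH 7.6) containing 5mM MgCl2 and 0.01% Tween-20, the GAPDH-coupled PGK reaction proceeded for 60 minutes at room temperature before a single luminescence reading using Kinase-Glo Plus.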
# [25] = molecular target: phosphoglycerate mutase (Leishmania major) (UniProt Q4Q090); assay: qHTS Validation Assay to Find Inhibitors of Phosphoglycerate Mutase (AID 504548);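 also: end-point luminescence from Kinase-GloPlus after the PGAM reaction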
# In short: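 Inhibition of L. major PGAM was assessed by Kinase-GloPlus luminescence following a 45-minute room-temperature reaction with enzyme at 1.25nM final.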
# [26] = molecular target: Ubiquitin carboxyl-terminal hydrolase 1 (Homo sapiens) (UniProt O94782); assay: Inhibitors of USP1/UAF1: Pilot qHTS (AID 504865);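 also: rhodamine fluorescence freed from ubiquitin-rhodamine substrate followed over time; top concentration of the series differs between compounds; nearly all actives have a fitted effect of over 35% in size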
# In short: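 Deubiquitinase activity followed as kinetic rhodamine fluorescence release from 150 nM Ub-Rho. 1 nM USP1/UAF1 with compound, after 15 min room-temperature preincubation, in HEPES pH 7.8 buffer containing TCEP, EDTA, BSA and Tween-20.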
# [27] = molecular target: Voltage-gated inwardly rectifying potassium channel KCNH2 (Homo sapiens) (UniProt Q12809); assay: qHTS Assay for Small Molecule Inhibitors of the Human hERG Channel Activity (AID 588834);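 also: potency is read from the fitted curve at half-maximal effect; lower thallium flux fluorescence means stronger hERG block; nearly all actives have a fitted effect of over 50% in size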
# In short: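 hERG block measured as reduced thallium-dye (FluxOR) fluorescence after stimulation buffer addition, read over 2 min. Cells were hERG-BacMam-transduced U2OS exposed to compound ~10 min […]; concentration-response fitted with Hill equation for AC50.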
# Sequence of Beta-2 adrenergic receptor (Homo sapiens) (P07550 whole entry, looked up): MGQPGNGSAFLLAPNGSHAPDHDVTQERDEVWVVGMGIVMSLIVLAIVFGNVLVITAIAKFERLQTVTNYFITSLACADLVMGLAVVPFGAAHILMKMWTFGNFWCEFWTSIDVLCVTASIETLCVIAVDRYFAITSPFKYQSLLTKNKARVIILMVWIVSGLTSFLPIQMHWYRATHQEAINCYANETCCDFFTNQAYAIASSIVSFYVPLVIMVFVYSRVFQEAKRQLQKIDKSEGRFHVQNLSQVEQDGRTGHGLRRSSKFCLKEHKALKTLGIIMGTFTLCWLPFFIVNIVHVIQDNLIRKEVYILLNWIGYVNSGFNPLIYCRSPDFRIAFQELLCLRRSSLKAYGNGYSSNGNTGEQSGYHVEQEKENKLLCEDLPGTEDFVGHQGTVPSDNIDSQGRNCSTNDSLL
# Sequence of Ubiquitin carboxyl-terminal hydrolase 1 (Homo sapiens) (O94782 whole entry, looked up): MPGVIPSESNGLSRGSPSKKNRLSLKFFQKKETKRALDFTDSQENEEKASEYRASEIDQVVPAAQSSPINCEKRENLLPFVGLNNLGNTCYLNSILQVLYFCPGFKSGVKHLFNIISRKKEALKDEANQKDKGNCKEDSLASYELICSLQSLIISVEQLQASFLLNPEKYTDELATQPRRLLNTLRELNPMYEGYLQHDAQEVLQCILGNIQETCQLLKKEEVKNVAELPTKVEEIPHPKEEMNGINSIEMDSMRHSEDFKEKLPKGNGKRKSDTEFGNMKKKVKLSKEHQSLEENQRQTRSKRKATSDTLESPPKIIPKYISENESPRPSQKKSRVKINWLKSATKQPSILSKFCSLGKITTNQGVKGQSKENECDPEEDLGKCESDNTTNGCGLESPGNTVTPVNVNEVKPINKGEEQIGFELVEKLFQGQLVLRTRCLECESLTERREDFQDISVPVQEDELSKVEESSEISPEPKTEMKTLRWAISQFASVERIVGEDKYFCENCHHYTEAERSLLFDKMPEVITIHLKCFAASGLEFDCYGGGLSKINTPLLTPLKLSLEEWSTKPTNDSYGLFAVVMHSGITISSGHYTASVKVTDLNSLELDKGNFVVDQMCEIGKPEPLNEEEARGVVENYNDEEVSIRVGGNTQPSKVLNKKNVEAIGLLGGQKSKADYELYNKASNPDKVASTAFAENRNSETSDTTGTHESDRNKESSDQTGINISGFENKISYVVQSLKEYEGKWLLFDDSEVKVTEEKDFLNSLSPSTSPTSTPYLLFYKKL
# Sequence of Thyrotropin receptor (Homo sapiens) (P16473 whole entry, looked up): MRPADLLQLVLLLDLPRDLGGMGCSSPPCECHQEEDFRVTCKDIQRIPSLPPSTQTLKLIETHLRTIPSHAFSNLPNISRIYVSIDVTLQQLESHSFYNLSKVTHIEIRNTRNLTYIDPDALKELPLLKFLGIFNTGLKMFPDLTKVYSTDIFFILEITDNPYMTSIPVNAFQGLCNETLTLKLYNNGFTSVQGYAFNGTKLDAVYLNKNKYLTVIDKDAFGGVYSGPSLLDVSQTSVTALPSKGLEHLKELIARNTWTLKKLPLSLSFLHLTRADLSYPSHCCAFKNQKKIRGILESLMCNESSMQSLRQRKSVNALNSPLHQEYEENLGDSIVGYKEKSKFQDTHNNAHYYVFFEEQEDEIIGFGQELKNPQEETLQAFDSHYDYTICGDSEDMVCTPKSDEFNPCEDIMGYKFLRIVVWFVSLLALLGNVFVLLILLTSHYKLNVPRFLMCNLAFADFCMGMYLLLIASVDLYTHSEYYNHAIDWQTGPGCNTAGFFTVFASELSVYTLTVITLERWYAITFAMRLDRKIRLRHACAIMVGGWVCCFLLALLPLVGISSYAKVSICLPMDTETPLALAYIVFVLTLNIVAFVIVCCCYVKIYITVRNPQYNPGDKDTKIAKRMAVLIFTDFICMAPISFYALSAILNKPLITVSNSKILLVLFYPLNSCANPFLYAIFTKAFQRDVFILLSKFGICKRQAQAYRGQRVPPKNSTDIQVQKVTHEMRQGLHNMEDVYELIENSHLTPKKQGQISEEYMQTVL
# Sequence of Thyrotropin-releasing hormone receptor (Homo sapiens) (P34981 whole entry, looked up): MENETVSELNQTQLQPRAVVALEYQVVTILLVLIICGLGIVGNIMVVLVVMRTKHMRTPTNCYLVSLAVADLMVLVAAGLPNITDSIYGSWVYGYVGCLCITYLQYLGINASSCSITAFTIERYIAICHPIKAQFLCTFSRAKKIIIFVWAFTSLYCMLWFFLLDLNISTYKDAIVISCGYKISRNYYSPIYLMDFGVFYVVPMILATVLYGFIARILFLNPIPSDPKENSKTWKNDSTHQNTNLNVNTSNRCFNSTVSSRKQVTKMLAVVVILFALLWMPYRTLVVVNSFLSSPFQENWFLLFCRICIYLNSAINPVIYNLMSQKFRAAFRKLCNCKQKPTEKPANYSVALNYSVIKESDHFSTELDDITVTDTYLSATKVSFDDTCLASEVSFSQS
# Sequence of Tumor susceptibility gene 101 protein (Homo sapiens) (Q99816 whole entry, looked up, the tested form may be a part): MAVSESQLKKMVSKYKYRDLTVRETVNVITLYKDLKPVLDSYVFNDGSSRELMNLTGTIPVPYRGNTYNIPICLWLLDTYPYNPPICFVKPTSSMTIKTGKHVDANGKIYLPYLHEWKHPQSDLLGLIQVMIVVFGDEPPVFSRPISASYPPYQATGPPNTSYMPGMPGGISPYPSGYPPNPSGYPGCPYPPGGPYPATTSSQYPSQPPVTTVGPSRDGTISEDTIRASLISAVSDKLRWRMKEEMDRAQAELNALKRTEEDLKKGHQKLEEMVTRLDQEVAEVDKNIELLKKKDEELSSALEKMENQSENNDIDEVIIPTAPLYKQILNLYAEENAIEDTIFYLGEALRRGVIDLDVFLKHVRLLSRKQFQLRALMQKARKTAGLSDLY
# Sequence of Peptidyl-prolyl cis-trans isomerase NIMA-interacting 1 (Homo sapiens) (Q13526 whole entry, looked up): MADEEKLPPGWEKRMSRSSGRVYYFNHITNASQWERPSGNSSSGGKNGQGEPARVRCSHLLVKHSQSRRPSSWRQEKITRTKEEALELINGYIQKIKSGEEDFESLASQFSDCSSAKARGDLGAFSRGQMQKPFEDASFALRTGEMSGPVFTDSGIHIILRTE
# Sequence of Voltage-gated inwardly rectifying potassium channel KCNH2 (Homo sapiens) (Q12809 whole entry, looked up): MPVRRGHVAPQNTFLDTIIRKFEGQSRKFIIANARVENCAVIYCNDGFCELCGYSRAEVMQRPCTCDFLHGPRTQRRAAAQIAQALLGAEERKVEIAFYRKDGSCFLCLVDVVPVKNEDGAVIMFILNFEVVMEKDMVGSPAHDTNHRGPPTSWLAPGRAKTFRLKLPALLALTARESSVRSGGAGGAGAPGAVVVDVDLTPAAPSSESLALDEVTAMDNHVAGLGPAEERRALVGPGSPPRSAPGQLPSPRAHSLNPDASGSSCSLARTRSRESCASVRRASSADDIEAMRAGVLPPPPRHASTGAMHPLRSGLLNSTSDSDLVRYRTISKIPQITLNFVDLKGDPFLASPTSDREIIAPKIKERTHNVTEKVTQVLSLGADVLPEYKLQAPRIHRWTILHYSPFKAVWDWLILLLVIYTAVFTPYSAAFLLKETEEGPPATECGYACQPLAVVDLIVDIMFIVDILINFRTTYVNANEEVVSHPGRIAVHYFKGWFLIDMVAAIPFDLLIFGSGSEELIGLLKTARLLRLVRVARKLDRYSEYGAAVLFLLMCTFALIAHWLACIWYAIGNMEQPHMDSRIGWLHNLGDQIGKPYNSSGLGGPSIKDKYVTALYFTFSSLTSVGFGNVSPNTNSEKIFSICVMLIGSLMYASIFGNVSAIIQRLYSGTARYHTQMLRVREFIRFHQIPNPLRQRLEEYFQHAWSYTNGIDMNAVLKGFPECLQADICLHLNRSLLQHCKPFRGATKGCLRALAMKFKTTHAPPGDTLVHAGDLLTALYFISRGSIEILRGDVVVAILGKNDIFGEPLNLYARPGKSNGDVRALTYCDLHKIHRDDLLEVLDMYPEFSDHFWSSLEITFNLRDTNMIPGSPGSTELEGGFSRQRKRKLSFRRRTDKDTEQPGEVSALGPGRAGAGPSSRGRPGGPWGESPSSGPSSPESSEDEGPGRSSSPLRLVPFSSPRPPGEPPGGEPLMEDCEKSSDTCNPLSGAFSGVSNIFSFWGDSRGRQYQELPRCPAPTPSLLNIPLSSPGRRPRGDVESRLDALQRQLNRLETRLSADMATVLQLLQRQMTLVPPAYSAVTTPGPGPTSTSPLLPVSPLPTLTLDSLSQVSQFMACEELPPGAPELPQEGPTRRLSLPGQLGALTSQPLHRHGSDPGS
# Sequence of ATP-dependent DNA helicase Q1 (Homo sapiens) (P46063 whole entry, looked up): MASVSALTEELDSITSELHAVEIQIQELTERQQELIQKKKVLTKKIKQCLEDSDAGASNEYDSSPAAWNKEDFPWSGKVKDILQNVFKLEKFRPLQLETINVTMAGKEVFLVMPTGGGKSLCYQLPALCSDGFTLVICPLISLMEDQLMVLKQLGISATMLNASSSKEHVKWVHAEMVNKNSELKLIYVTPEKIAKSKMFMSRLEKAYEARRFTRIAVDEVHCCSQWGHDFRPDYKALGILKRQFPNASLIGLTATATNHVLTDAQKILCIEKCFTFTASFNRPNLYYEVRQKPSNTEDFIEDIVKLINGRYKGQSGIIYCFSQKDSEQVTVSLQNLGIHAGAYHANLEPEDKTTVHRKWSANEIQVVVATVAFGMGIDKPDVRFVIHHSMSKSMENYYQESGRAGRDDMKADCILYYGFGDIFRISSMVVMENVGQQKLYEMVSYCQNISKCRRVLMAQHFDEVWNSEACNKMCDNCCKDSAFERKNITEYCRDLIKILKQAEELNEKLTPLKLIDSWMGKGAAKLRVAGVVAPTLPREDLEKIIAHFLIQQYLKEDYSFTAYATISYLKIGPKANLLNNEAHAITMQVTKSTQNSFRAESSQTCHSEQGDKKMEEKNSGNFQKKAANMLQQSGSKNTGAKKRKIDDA
# Sequence of Chromobox protein homolog 1 (Homo sapiens) (P83916 whole entry, looked up): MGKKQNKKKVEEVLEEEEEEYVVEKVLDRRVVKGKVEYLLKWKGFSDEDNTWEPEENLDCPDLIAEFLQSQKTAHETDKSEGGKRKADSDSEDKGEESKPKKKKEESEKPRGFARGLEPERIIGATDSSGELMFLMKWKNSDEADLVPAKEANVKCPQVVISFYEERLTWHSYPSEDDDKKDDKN
smiles,measurement,setting,value
Oc1cc2c(c(Cl)c1O)CCNCC2c1ccccc1 (stereo not drawn),outcome,[1],inactive
same,Potency,[2],inactive
same,Potency,[3],inactive
same,Potency,[4],inactive
same,outcome,[5],inactive
same,outcome,[6],inactive
same,Potency,[7],inactive
same,Potency,[8],inactive
same,outcome,[9],inactive
same,outcome,[10],inactive
same,outcome,[11],inactive
same,Potency,[12],inactive
same,Potency,[13],inactive
same,outcome,[14],inactive
same,outcome,[15],inactive
same,Potency,[16],inactive
same,Potency,[17],inactive
same,activation,[18],2.25% (inactive)
same,outcome,[19],inactive
same,viability change,[19],-3.92%
same,outcome,[20],inactive
same,outcome,[21],inactive
same,outcome,[22],inactive
same,Potency,[23],inactive
same,Potency,[24],inactive
same,outcome,[25],inactive
same,Potency,[26],inactive
same,Potency,[27],2820 nM (active)
